Data on 45 sequences can be found in the supplement of paper PMC11417369.

In all, about 25,000 sequences were measured (“ln(normalized median fluorescence intensity)”: median about 9.3, highest 2% from about 10 on). Only a selection was taken, and the highest values are over-represented in it overall.

This experiment deals with PF3D7_0420300 AP2 domain 1 (GST-tagged). Kind of experiment: gcPBM binding intensity (ln(normalized median fluorescence intensity)); higher = stronger DNA binding. The essentials: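 An Agilent 4 × 180k array of primer-extended double-stranded 36-bp intergenic genomic probes, with negative controls, was incubated for 1 h with GST-tagged P. falciparum DNA-binding domains expressed in E. coli. Alexa488 anti-GST antibody detected bound protein, scanned at 488 nm. Binding intensity is the highest Masliner-normalised natural-log median intensity across replicate spots of either probe orientation.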
In the case of “CACAGATATATACATACACACATATATACACATATA [CACACA_site6323]”, the “gcPBM binding intensity (ln)” value is 9.72.

On to “ATAAATAAATAAAAGCGTACATATATATAAAATATA [XGTACX_site8107]”, for which the “gcPBM binding intensity (ln)” value is 9.39.

For the sequence “AAAAAATATAAAAAAACACACAAAAAAAAAAAAAAA [CACACA_site1382]”, the “gcPBM binding intensity (ln)” value was 9.4.

On to “TATATTATGACCACCACACACCTATACACATAACAT [CACACA_site7199]”, for which the “gcPBM binding intensity (ln)” value was 9.62.

Regarding “AAGGATATAACATACACACACACACCGATATATATA [CACACA_site6136]”, the “gcPBM binding intensity (ln)” value was 10.2.

As for “GATAATTACGGACACACACACACACGCACAACTAAA [CACACA_site7254]”, the “gcPBM binding intensity (ln)” value was found to be 10.3.

With “AAAAATATAAACTGCACACACACAAAAAAAGAAAAA [CACACA_site648]”, the “gcPBM binding intensity (ln)” value was 10.1.

As to “TGATAATAAGCATACACACACACACCCAAAAAAAAA [CACACA_site721]”, the “gcPBM binding intensity (ln)” value was found to be 10.2.

With “TTAATTAAATATTATACACACAAAAAAATAATTTTA [CACACA_site96]”, the “gcPBM binding intensity (ln)” value turned out to be 9.27.

As to “CACCCCCACAGACACACACACACACCCATATATATA [CACACA_site364]”, the “gcPBM binding intensity (ln)” value was determined as 10.3.

As to “CATACATACAAACACACACACATATATATATATATA [CACACA_site43]”, the “gcPBM binding intensity (ln)” value is 9.86.

In the case of “AAAATTAAAAATAACACACACATATATATATTTATA [CACACA_site2776]”, the “gcPBM binding intensity (ln)” value came out at 9.84.

Turning to “TTTTTTATTTTGTGCACACACATAAAAATATATATA [CACACA_site761]”, the “gcPBM binding intensity (ln)” value turned out to be 9.5.

Regarding “AAAATTAAAATATATACACACATATATATATTAAAT [CACACA_site4419]”, the “gcPBM binding intensity (ln)” value amounted to 9.57.

Take “TATTGTATGGTAGGATATGATGTTATTTGTTATAAT [CACACA_negctrl_site202]”: the “gcPBM binding intensity (ln)” value amounted to 9.45.

As for “TTCATTCATTTTATTACACACAAAAAAAAAAAAAAA [CACACA_site3680]”, the “gcPBM binding intensity (ln)” value worked out at 9.07.

As for TAGTGATATAATTATGTGCACTTAATACAGGTCGAT, the “gcPBM binding intensity (ln)” value is 9.42.

In the case of “AAGATAAAATAATAAAGTACACATATAAATTGAAAA [XGTACX_site2113]”, the “gcPBM binding intensity (ln)” value was 9.42.

As to “AAAAAAAAAAAACACACACACACACCCATATACATA [CACACA_site2664]”, the “gcPBM binding intensity (ln)” value was determined as 10.3.

As to “GATACCTATAGACACACACACATACCTATATACATA [CACACA_site7586]”, the “gcPBM binding intensity (ln)” value turned out to be 10.1.

For the sequence “AATACAATTTTTAACACACACACAATAATACAGATA [CACACA_site4823]”, the “gcPBM binding intensity (ln)” value was 10.2.

For the sequence “CACAGATAAATTAACACACACACACCCATATATATA [CACACA_site3960]”, the “gcPBM binding intensity (ln)” value is 10.1.

On to “AAAATACACGCATACACACACACACCGACACATATA [CACACA_site4523]”, for which the “gcPBM binding intensity (ln)” value stood at 10.2.

“ACATATACAAAACACACACACAACGTTTTAATAAAT [CACACA_site1979]”: the “gcPBM binding intensity (ln)” value came to 10.1.

“AACGCACGAGGACACACACACATATTTATATTTATA [CACACA_site6608]”: the “gcPBM binding intensity (ln)” value came out at 9.87.

With “AAAATAAAATATTTCTGTACTTATAACTATTCTATA [XGTACX_site8007]”, the “gcPBM binding intensity (ln)” value came out at 9.14.

Turning to “TTTTTATTTTTTTACAGTACATAAAATAAATAAATA [XGTACX_site6596]”, the “gcPBM binding intensity (ln)” value is 8.84.

For the sequence “TATGCAAGGAACCACACACACACACCCAAATGTATA [CACACA_site750]”, the “gcPBM binding intensity (ln)” value was determined as 10.1.

Regarding “ACCCATAAAAAGGATACACACACACCCACCCATATA [CACACA_site8205]”, the “gcPBM binding intensity (ln)” value came out at 10.4.

Regarding “TATATATATAAATACACACACACACCCCAAAGCGTA [CACACA_site4211]”, the “gcPBM binding intensity (ln)” value worked out at 10.1.

For “GGGAAATATTGAAACACACACGAACGCACGTATTTC [CACACA_site6258]”, the “gcPBM binding intensity (ln)” value came out at 9.54.

“GCAAATCTTATATGAAGTACATATCTTATAAATAAA [XGTACX_site6903]”: the “gcPBM binding intensity (ln)” value was determined as 8.96.

As for “TAAAGAAATAAATACATACACACATATATATATATA [CACACA_site3363]”, the “gcPBM binding intensity (ln)” value was determined as 9.46.

For “ATATTCATGTTGATATGTACTTATTCTATATTGAAT [XGTACX_site8347]”, the “gcPBM binding intensity (ln)” value came to 9.28.

“TATATATATATACCTTGTACTTACATTCGCATATAA [XGTACX_site2466]”: the “gcPBM binding intensity (ln)” value stood at 9.32.

With “TTTTTTTTTTTTTTTGGTACACATTTTGGTTAATGG [XGTACX_site5109]”, the “gcPBM binding intensity (ln)” value was 9.06.

Regarding “CATACTCACCAACACACACACACACCCATATAGAAT [CACACA_site592]”, the “gcPBM binding intensity (ln)” value was 10.2.

As to “TACATATTTATATACACACACACACGGATATTTATA [CACACA_site7239]”, the “gcPBM binding intensity (ln)” value was found to be 10.3.

Consider “ATTATAACACCTCCCCCCCTTTTTTTATGAAGACCA [CACACA_negctrl_site1043]”, for which the “gcPBM binding intensity (ln)” value is 10.4.

Regarding “AAAAAAAAAAAAAACACACATACACGCCCACCCATA [CACACA_site3391]”, the “gcPBM binding intensity (ln)” value was determined as 10.2.

On to “CTAGCAAATACATACACACACACACCGATACATATA [CACACA_site9164]”, for which the “gcPBM binding intensity (ln)” value came out at 10.2.

Turning to “AACAAATACAGACACACACACACACTAATAAAAAAA [CACACA_site8067]”, the “gcPBM binding intensity (ln)” value turned out to be 10.3.

With “ATAAAATGAACAAACACACACACATATATTTATATA [CACACA_site7181]”, the “gcPBM binding intensity (ln)” value is 10.1.

For the sequence “TATATATATATATATATATATATATATATATATATT [CACACA_negctrl_site1440]”, the “gcPBM binding intensity (ln)” value is 8.8.

As to “TATATATTGCCCTTCACACACACACCGATATATATA [CACACA_site5390]”, the “gcPBM binding intensity (ln)” value amounted to 10.2.
